Values joined by “and” are separate entries in the source; they are usually repeats but may differ in a detail not shown here. Equal entries are not always repeated. Records with an inconclusive call do not appear. A call without a number means that no potency is given here. Active and inactive are the calls of the source. Unless noted, the call rests on the fitted dose curve; in most records, active means well fitted cell-killing curve with a large enough effect in the repeat runs; inconclusive means weak or mixed curves, or effect the other way; inactive means flat fitted curve, though single readings scatter.
Tested on: not listed separately
Experiment: qHTS assay to identify small molecule that activate the aryl hydrocarbon receptor (AhR) signaling pathway - cell viability counter screen (AID 743086); further: nearly all actives have a fitted effect of over 45% in size; further: potency means the concentration at half of the fitted maximal effect
Conditions: HepG2-AhR-luc viability, CellTiter-Fluor, 24 h; series mostly up to 70.3 µM
Summary of the method: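 HepG2-AhR-luc (HG2L7.5c1) cells, 4000/well, were preincubated 5 h at 37C, exposed to compound in qHTS format for 24 hr at 37C, then given CellTiter-Fluor for 30 min; viability was read as fluorescence in the reporter wells.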

Row | SMILES | Potency
1 | N[C@H](C(=O)O)[C@@H]1CC(Cl)=NO1 | inactive
2 | O=C(O)C[C@H](O)C[C@H](O)/C=C/c1c(C2CC2)nc2ccccc2c1-c1ccc(F)cc1 | inactive
3 | CCCC(CCC)C(=O)OC1C[C@H]2CC[C@@H](C1)[N+]2(C)C (some centres undefined) | inactive
4 | c1ccc(-c2ccc(C(c3ccccc3)n3ccnc3)cc2)cc1 (centres undefined) | inactive
5 | Nc1nc(NC2CC2)c2ncn([C@@H]3C=C[C@@H](CO)C3)c2n1 | inactive
6 | CC1CCCC(C)N1NC(=O)c1ccc(Cl)c(S(N)(=O)=O)c1 (centres undefined) | inactive
7 | CO/N=C(\C(=O)N[C@@H]1C(=O)N2C(C(=O)O)=C(CSc3nc(C)c(CC(=O)O)s3)CS[C@H]12)c1csc(N)n1 | inactive
8 | Cc1ncc(C[n+]2csc(CCOP(=O)(O)O)c2C)c(N)n1 | inactive
9 | CCN1\C(=C/C=C/C=C/c2sc3ccccc3[n+]2CC)Sc2ccccc21 | 11.9 µM (active) and 23.7 µM (active)
10 | O=C(O)c1cc(O)c2c(c1)[C@H]([C@H]1c3cc(C(=O)O)cc(O)c3C(=O)c3c(O[C@@H]4O[C@H](CO)[C@@H](O)[C@H](O)[C@H]4O)cccc31)c1cccc(O[C@@H]3O[C@H](CO)[C@@H](O)[C@H](O)[C@H]3O)c1C2=O | inactive
11 | CNC(=O)C[C@@H](N)C(=O)N[C@@H](C(=O)N[C@@H]1C(=O)N2[C@@H]1SC(C)(C)[C@@H]2C(=O)O)c1ccc(O)cc1 | inactive
12 | CC12CCC(C1)C(C)(C)C2=O (centres undefined) | inactive
13 | N[C@H](CO)C(=O)O | inactive
14 | C=CC(N)CCC(=O)O (centres undefined) | inactive
15 | CCC(=O)OC(OP(=O)(CCCCc1ccccc1)CC(=O)N1C[C@H](C2CCCCC2)C[C@H]1C(=O)O)C(C)C (some centres undefined) | inactive
16 | C/C(=C(/CCO)SSCC1CCCO1)N(C=O)Cc1cnc(C)nc1N (centres undefined) | inactive
17 | CNC(=O)OCc1cccc(COC(=O)NC)n1 | inactive
18 | Cc1cc(=O)c(C(=O)N[C@@H](C(=O)N[C@@H]2C(=O)N3C(C(=O)O)=C(CSc4nnnn4C)CS[C@H]23)c2ccc(O)cc2)c[nH]1 | inactive
19 | CCN(CC)CCn1c(=O)c(Cc2ccc(OC)cc2)nc2ccccc21 | inactive

Row | SMILES | Potency
20 | COc1ccc(/C=C/C(=O)O)cc1 | inactive
21 | CN(C)CCc1c[nH]c2ccc(Cn3cncn3)cc12 | inactive
22 | O=C(O)c1ccc(NC2OC[C@@H](O)[C@H](O)[C@H]2O)cc1 (some centres undefined) | inactive
23 | C[N+]1(CCCCC[N+]2(C)CCCC2)CCCC1 | inactive
24 | O=C1CCC(c2ccccc2)(C2CCN(Cc3ccccc3)CC2)C(=O)N1 (centres undefined) | inactive
25 | CC[C@H](C)C(=O)O[C@H]1CCC=C2C=C[C@H](C)[C@H](CC[C@@H]3C[C@@H](O)CC(=O)O3)[C@H]21 | inactive
26 | O=C1CC[C@@H](C(=O)N[C@H]2C[C@@H]2c2ccccc2)N1 | inactive
27 | O=C(O)Cc1nn(Cc2ccc(Br)cc2F)c(=O)c2ccccc12 | inactive
28 | COc1c(O)cc2c(c1O)[C@@H]1O[C@H](CO)[C@@H](O)[C@H](O)[C@H]1OC2=O | inactive
29 | CCCCCCCCCCCCCCCC(=O)OC[C@H](COP(=O)([O-])OCC[N+](C)(C)C)OC(=O)CCCCCCCCCCCCCCC | inactive
30 | CN1C(=O)C[C@@H](C(=O)N[C@@H](Cc2cnc[nH]2)C(=O)N2CCC[C@H]2C(N)=O)NC1=O | inactive
31 | CCN(CC)CCNC(=O)c1ccc(NS(C)(=O)=O)cc1 | inactive
32 | FC(F)(F)C(F)(F)C(F)(F)C(F)(F)C(F)(F)F | inactive
33 | Cc1c(O)c(=O)ccn1C | inactive
34 | COC1[C@@H](O[C@@H]2O[C@H](C)[C@@H](O[C@H]3C[C@@](C)(O)[C@H](OC(=O)CC(C)C)[C@H](C)O3)[C@H](N(C)C)[C@H]2O)[C@@H](CC=O)C[C@@H](C)[C@@H](O)/C=C/C=C/C[C@@H](C)OC(=O)C[C@H]1OC(C)=O (some centres undefined) | inactive
35 | C=C(Nc1ccc(OCC)cc1)Nc1ccc(OCC)cc1 | inactive
36 | NCC(O)CC(=O)O (centres undefined) | inactive
37 | COc1ccc([C@@H]2CC(=O)c3c(O)cc(O[C@@H]4O[C@H](CO[C@@H]5O[C@@H](C)[C@H](O)[C@@H](O)[C@H]5O)[C@@H](O)[C@H](O)[C@H]4O)cc3O2)cc1O | inactive

Target: Peroxisome proliferator-activated receptor gamma (Homo sapiens) (UniProt P37231)
Experiment: qHTS assay to identify small molecule agonists of the peroxisome proliferator-activated receptor gamma (PPARg) signaling pathway (AID 743094; active means well fitted activation curve with a large enough effect in the signal ratio in the repeat runs, not every such curve was filed as active; the % refers to the signal ratio)
Conditions: HEK293H PPARg-UAS-bla, beta-lactamase FRET ratio, 17 h; series mostly up to 57 µM
Summary of the method: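 Cells from the PPARg UAS-bla HEK293H line are plated and incubated 5 h at 37C. Compounds in DMSO are pinned in and left 17 h at 37C. LiveBLAzer B/G substrate is then added for 1 h at room temperature before fluorescence is measured.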

Chain of Peroxisome proliferator-activated receptor gamma (Homo sapiens) (P37231 whole entry, looked up): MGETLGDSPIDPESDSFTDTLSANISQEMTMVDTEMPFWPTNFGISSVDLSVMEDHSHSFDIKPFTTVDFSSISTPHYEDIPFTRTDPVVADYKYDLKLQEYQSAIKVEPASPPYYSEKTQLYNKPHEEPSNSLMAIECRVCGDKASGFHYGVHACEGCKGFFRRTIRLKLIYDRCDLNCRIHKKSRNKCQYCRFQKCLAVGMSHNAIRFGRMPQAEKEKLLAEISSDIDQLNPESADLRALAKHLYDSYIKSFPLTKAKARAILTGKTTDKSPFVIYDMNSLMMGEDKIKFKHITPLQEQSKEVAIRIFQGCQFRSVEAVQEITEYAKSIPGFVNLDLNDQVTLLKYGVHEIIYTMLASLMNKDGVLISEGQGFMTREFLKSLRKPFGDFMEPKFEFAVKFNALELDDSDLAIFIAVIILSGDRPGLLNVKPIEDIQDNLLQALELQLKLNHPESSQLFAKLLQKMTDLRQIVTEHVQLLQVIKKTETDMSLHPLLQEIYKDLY

Row | SMILES | Potency
38 | N[C@H](C(=O)O)[C@@H]1CC(Cl)=NO1 | inactive
39 | O=C(O)C[C@H](O)C[C@H](O)/C=C/c1c(C2CC2)nc2ccccc2c1-c1ccc(F)cc1 | inactive
40 | CCCC(CCC)C(=O)OC1C[C@H]2CC[C@@H](C1)[N+]2(C)C (some centres undefined) | inactive
41 | c1ccc(-c2ccc(C(c3ccccc3)n3ccnc3)cc2)cc1 (centres undefined) | inactive
42 | Nc1nc(NC2CC2)c2ncn([C@@H]3C=C[C@@H](CO)C3)c2n1 | inactive
43 | CC1CCCC(C)N1NC(=O)c1ccc(Cl)c(S(N)(=O)=O)c1 (centres undefined) | inactive
44 | CO/N=C(\C(=O)N[C@@H]1C(=O)N2C(C(=O)O)=C(CSc3nc(C)c(CC(=O)O)s3)CS[C@H]12)c1csc(N)n1 | inactive
45 | Cc1ncc(C[n+]2csc(CCOP(=O)(O)O)c2C)c(N)n1 | inactive
46 | CCN1\C(=C/C=C/C=C/c2sc3ccccc3[n+]2CC)Sc2ccccc21 | inactive
47 | O=C(O)c1cc(O)c2c(c1)[C@H]([C@H]1c3cc(C(=O)O)cc(O)c3C(=O)c3c(O[C@@H]4O[C@H](CO)[C@@H](O)[C@H](O)[C@H]4O)cccc31)c1cccc(O[C@@H]3O[C@H](CO)[C@@H](O)[C@H](O)[C@H]3O)c1C2=O | inactive
48 | CNC(=O)C[C@@H](N)C(=O)N[C@@H](C(=O)N[C@@H]1C(=O)N2[C@@H]1SC(C)(C)[C@@H]2C(=O)O)c1ccc(O)cc1 | inactive
49 | CC12CCC(C1)C(C)(C)C2=O (centres undefined) | inactive
50 | N[C@H](CO)C(=O)O | inactive
51 | C=CC(N)CCC(=O)O (centres undefined) | inactive
52 | CCC(=O)OC(OP(=O)(CCCCc1ccccc1)CC(=O)N1C[C@H](C2CCCCC2)C[C@H]1C(=O)O)C(C)C (some centres undefined) | inactive
53 | C/C(=C(/CCO)SSCC1CCCO1)N(C=O)Cc1cnc(C)nc1N (centres undefined) | inactive
54 | CNC(=O)OCc1cccc(COC(=O)NC)n1 | inactive
55 | Cc1cc(=O)c(C(=O)N[C@@H](C(=O)N[C@@H]2C(=O)N3C(C(=O)O)=C(CSc4nnnn4C)CS[C@H]23)c2ccc(O)cc2)c[nH]1 | inactive
56 | CCN(CC)CCn1c(=O)c(Cc2ccc(OC)cc2)nc2ccccc21 | inactive

Row | SMILES | Potency
57 | COc1ccc(/C=C/C(=O)O)cc1 | inactive
58 | CN(C)CCc1c[nH]c2ccc(Cn3cncn3)cc12 | inactive
59 | O=C(O)c1ccc(NC2OC[C@@H](O)[C@H](O)[C@H]2O)cc1 (some centres undefined) | inactive
60 | C[N+]1(CCCCC[N+]2(C)CCCC2)CCCC1 | inactive
61 | O=C1CCC(c2ccccc2)(C2CCN(Cc3ccccc3)CC2)C(=O)N1 (centres undefined) | inactive
62 | CC[C@H](C)C(=O)O[C@H]1CCC=C2C=C[C@H](C)[C@H](CC[C@@H]3C[C@@H](O)CC(=O)O3)[C@H]21 | inactive
63 | O=C1CC[C@@H](C(=O)N[C@H]2C[C@@H]2c2ccccc2)N1 | inactive
64 | O=C(O)Cc1nn(Cc2ccc(Br)cc2F)c(=O)c2ccccc12 | inactive
65 | COc1c(O)cc2c(c1O)[C@@H]1O[C@H](CO)[C@@H](O)[C@H](O)[C@H]1OC2=O | inactive
66 | CCCCCCCCCCCCCCCC(=O)OC[C@H](COP(=O)([O-])OCC[N+](C)(C)C)OC(=O)CCCCCCCCCCCCCCC | inactive
67 | CN1C(=O)C[C@@H](C(=O)N[C@@H](Cc2cnc[nH]2)C(=O)N2CCC[C@H]2C(N)=O)NC1=O | inactive
68 | CCN(CC)CCNC(=O)c1ccc(NS(C)(=O)=O)cc1 | inactive
69 | FC(F)(F)C(F)(F)C(F)(F)C(F)(F)C(F)(F)F | inactive
70 | Cc1c(O)c(=O)ccn1C | inactive
71 | COC1[C@@H](O[C@@H]2O[C@H](C)[C@@H](O[C@H]3C[C@@](C)(O)[C@H](OC(=O)CC(C)C)[C@H](C)O3)[C@H](N(C)C)[C@H]2O)[C@@H](CC=O)C[C@@H](C)[C@@H](O)/C=C/C=C/C[C@@H](C)OC(=O)C[C@H]1OC(C)=O (some centres undefined) | inactive
72 | C=C(Nc1ccc(OCC)cc1)Nc1ccc(OCC)cc1 | inactive
73 | NCC(O)CC(=O)O (centres undefined) | inactive
74 | COc1ccc([C@@H]2CC(=O)c3c(O)cc(O[C@@H]4O[C@H](CO[C@@H]5O[C@@H](C)[C@H](O)[C@@H](O)[C@H]5O)[C@@H](O)[C@H](O)[C@H]4O)cc3O2)cc1O | inactive

Reference: PubChem BioAssay (Tox21)
